# “And” between values parts separate entries of the source, which are not always exact repeats. Equal entries are not always repeated. Inconclusive results are not listed. The source made the active and inactive calls. Cut-off read from the data, not from the text of the source, unless noted: active = inhibition above about 80%; inactive = the rest.
# Legend:
# [1] = target: 6-phosphogluconate dehydrogenase, decarboxylating (Homo sapiens) (UniProt P52209); experiment: 6PGD enzyme inhibitors, primary screen, biochemical, human, recombinant enzyme, NADPH absorbance (AID 1159550;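 active = at least 20% inhibition of 6-phosphogluconate dehydrogenase activity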); conditions: recombinant 6PGD, NADPH absorbance 341 nm; at 10 µM; stronger effect = higher value
# Sequence of 6-phosphogluconate dehydrogenase, decarboxylating (Homo sapiens) (P52209 whole entry, looked up): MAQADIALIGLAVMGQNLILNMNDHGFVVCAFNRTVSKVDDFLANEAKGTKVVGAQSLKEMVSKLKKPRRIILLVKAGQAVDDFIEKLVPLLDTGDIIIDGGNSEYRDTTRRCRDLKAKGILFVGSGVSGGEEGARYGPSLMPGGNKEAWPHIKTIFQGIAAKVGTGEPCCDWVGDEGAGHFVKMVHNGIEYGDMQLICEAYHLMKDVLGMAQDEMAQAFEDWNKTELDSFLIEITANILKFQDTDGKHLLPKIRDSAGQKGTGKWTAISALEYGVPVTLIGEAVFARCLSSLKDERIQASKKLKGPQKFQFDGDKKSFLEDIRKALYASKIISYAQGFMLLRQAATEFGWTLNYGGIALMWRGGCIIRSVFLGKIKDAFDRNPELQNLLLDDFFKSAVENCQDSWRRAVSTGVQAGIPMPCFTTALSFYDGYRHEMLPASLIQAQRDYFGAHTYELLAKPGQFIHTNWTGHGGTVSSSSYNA
# [2] = sensitizers of A549 cells to miR-34 induction, primary screen, imaging, A549 dox-inducible miR-34, nuclei and caspase counts (AID 1347080;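 active = compounds whose cell count with miR-34 switched on is under 0.7 times the count with it off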); conditions: A549 miR-34 inducible, Hoechst nuclei count, 48 h
# [3] = target: NAD(+) hydrolase SARM1 (Homo sapiens) (UniProt Q6SZW1); experiment: SARM1 TIR NADase inhibitors, cell lysate, NAD-Glo luminescence (AID 1508614;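 active = compound whose remaining NAD level is above about 45 nM, limit read from the data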;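 note: higher remaining NAD means stronger inhibition of SARM1 NADase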); conditions: SAM-TIR HEK293T lysate NADase, at 1 µM, stronger effect = higher value
# Sequence of NAD(+) hydrolase SARM1 (Homo sapiens) (Q6SZW1 whole entry, looked up, the tested form may be a part): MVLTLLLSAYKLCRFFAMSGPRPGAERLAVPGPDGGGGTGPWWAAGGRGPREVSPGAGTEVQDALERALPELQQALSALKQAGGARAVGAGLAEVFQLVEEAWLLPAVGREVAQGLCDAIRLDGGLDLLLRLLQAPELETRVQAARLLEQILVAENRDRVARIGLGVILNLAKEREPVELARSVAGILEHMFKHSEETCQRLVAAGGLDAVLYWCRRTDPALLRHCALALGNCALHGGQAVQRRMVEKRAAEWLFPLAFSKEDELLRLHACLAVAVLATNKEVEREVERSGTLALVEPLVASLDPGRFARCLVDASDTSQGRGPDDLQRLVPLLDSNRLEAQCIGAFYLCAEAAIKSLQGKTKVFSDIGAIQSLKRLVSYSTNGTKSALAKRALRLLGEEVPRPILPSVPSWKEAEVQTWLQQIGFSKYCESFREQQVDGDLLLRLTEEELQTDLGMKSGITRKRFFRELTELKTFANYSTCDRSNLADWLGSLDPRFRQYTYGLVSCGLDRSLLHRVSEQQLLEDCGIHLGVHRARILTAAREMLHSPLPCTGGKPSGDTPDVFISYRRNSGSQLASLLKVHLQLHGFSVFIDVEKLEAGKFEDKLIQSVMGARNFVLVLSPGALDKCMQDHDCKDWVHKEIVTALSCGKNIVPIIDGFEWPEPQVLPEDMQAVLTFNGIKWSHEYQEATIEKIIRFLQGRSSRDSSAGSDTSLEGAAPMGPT
# [4] = target: Mitogen-activated protein kinase 7 (Homo sapiens) (UniProt Q13164); experiment: ERK5 transactivation activators in reporter cells, primary screen, cell-based, HTS (AID 1508626;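 active = luciferase signal above three times the same-plate solvent-only control wells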;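 note: luciferase driven by Gal4-ERK5 fusion binding five Gal4 sites before minimal TATA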); conditions: HeLa Gal4-ERK5 transactivation, 18 h, at 5 µM, stronger effect = higher value
# Sequence of Mitogen-activated protein kinase 7 (Homo sapiens) (Q13164 whole entry, looked up, the tested form may be a part): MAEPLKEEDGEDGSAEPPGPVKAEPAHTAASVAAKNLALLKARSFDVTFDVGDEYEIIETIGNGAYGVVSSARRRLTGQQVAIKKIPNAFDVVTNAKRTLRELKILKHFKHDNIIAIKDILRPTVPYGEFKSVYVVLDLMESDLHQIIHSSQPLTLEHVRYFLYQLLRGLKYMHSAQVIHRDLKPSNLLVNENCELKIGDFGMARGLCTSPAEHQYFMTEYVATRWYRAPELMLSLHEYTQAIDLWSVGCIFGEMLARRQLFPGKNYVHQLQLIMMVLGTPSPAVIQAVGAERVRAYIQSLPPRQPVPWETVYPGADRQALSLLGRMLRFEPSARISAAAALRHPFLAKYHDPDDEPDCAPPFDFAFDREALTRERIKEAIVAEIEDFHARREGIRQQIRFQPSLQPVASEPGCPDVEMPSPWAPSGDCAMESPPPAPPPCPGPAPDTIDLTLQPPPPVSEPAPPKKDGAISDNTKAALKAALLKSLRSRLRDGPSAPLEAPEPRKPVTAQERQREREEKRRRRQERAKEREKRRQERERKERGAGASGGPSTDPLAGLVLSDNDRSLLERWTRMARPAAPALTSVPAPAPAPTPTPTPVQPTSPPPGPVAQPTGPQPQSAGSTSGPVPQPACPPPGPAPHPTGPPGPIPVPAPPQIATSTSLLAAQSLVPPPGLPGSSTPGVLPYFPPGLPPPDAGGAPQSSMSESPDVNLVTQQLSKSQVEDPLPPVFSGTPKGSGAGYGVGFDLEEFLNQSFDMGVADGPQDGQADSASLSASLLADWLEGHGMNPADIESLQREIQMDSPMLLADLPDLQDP
# [5] = viability rescue of complex I mutant cybrids, primary screen, cell-based, galactose medium, ATP luminescence (AID 1645843;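 active = z-score of at least 1.8 in each of two replicates, scored against plate mean and spread of sample wells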;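 note: positive z means more ATP and so rescue of galactose-driven cybrid death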); conditions: complex I mutant cybrid cells, 72 h, stronger effect = higher value
# [6] = LFS_MB_P medulloblastoma growth inhibition, cell-based, chromothripsis tumors, cisplatin or BGB combos (AID 1671449); conditions: LFS_MB_P medulloblastoma cells;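 note: cells exposed for 96 hours; 0% = vehicle DMSO and 100% = killing by high DMSO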
# [7] = HDN33 neuroblastoma growth inhibition, cell-based, chromothripsis tumors, cisplatin or BGB combos (AID 1671450); conditions: HDN33 neuroblastoma cells, stronger effect = higher value;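 note: cells exposed to compound for four days; 0% = vehicle DMSO and 100% = cell killing by high DMSO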
# [8] = ICB984 medulloblastoma cell growth inhibition, synergistic combos for chromothripsis tumors, cisplatin or BGB combos (AID 1671451; call rule not given here;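 note: cells exposed for 96 hours before readout; 0% = vehicle DMSO and 100% = killing by high DMSO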); conditions: ICB984 medulloblastoma cells, drug combinations, stronger effect = higher value
# [9] = LFS_MB_1R medulloblastoma cell growth inhibition, synergistic combos for chromothripsis tumors, cisplatin or BGB combos (AID 1671452); conditions: LFS_MB_1R medulloblastoma cells, stronger effect = higher value;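 note: cells exposed for 96 hours before readout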
# [10] = HTB85 osteosarcoma cell growth inhibition, synergistic combos for chromothripsis tumors, BGB or cisplatin IC20 combos (AID 1671453); conditions: HTB85 osteosarcoma cells, drug combinations, stronger effect = higher value;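 note: cells exposed for 96 hours before readout; 0% = vehicle DMSO and 100% = high DMSO killing control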
# [11] = MDA-MB-436 breast carcinoma cell growth inhibition, synergistic combos for chromothripsis tumors, BGB or cisplatin combos (AID 1671458; call rule not given here;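 note: cells exposed for 96 hours; 0% = vehicle DMSO and 100% = killing by high DMSO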); conditions: MDA-MB-436 breast carcinoma growth inhibition, drug combinations, stronger effect = higher value
# [12] = growth inhibition of BT084 medulloblastoma cells, cell-based, ICGC_MB145, cisplatin and BGB IC40 combos (AID 1671461); conditions: drug combinations, stronger effect = higher value;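 note: cells exposed to drugs for 96 hours; 0% = vehicle DMSO and 100% = high DMSO full killing control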
# [13] = growth inhibition of RCMB18 medulloblastoma cells, cell-based, cisplatin and BGB IC40 combos (AID 1671462); conditions: stronger effect = higher value;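 note: cells exposed to compound for four days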
# [14] = growth inhibition of CRL1545 osteosarcoma cells, cell-based, cisplatin and BGB IC20 combos (AID 1671464); conditions: stronger effect = higher value;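 note: cells exposed to compound for 96 hours before readout; 0% = vehicle DMSO and 100% = high DMSO killing control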
# [15] = growth inhibition of DIPG glioma cells, dose response, cell-based, JHH-DIPG-1, MIPE4.0, CellTiter-Glo, qHTS (AID 1347062; cut-off not given, nearly all actives have AC50 up to about 27 µM); conditions: JHH-DIPG-1 viability, CellTiter-Glo ATP luminescence
# [16] = growth inhibition of DIPG glioma cells, dose response, cell-based, SU-DIPG-IV, MIPE4.0, CellTiter-Glo, qHTS (AID 1347063; cut-off not given, nearly all actives have AC50 up to about 30 µM;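 note: compound exposure lasted 48 hours before the viability readout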); conditions: SU-DIPG-IV viability, CellTiter-Glo ATP luminescence
# [17] = hESC survival regulators, cell-based (AID 493140; call rule not given here;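 note: cells exposed to compounds for four days before counting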); conditions: human embryonic stem cell survival screen; stronger effect = higher value
# [18] = liver-stage malaria parasite growth inhibition, primary screen, cell-based, HepG2, luciferase luminescence, HepG2 viability (AID 624349; in the data active = parasite load remaining mostly below about 12%, no sharp cut-off; inactive = mostly above about 10%;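 note: 100% = mean of DMSO negative control wells on the same plate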); conditions: P. berghei liver stage in HepG2, luciferase luminescence, concentration not given here; parasite load remaining: stronger effect = lower value; viability: measured here: HepG2 viability without parasites
# [19] = survival rescue of mitochondrial mutant cells in low glucose, primary screen, MELAS cybrids, Rieske KO mouse fibroblasts, CellTiter-Glo (AID 1508586;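 active = mean z-score across replicates of 1.96 or higher in either the MELAS or the Rieske mutant cell line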;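 note: z relative to plate mean and SD of compound and empty wells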)
# [20] = stronger effect = lower value, cell number ratio, induced over uninduced
# [21] = measured here: relative caspase fold change +Dox/-Dox
# [22] = measured here: total cells with miR-34 induction, stronger effect = lower value
# [23] = measured here: total cells without miR-34 induction
# [24] = measured here: combination with BGB IC40, at 0.05 µM
# [25] = measured here: with BGB IC20 combination, at 0.5 µM
# [26] = measured here: with cisplatin IC20 combination, at 0.5 µM
# [27] = measured here: combination with cisplatin, at 0.5 µM
smiles,measurement,setting,value
COc1cc(NS(C)(=O)=O)ccc1Nc1c2ccccc2nc2ccccc12,inhibition,[1],-14.7% (inactive)
same,fold change,[2]; [20],0.846 (inactive)
same,fold change,[2]; [21],1.94
same,cell count,[2]; [22],867
same,cell count,[2]; [23],1020
same,remaining NAD,[3],10 nM (inactive)
same,luciferase signal,[4],52 AU (inactive)
same,z-score,[5],-1.31 (inactive)
same,inhibition,"[6]; at 0.5 µM, stronger effect = higher value",66.6% (inactive) and -15.7% (inactive)
same,inhibition,"[6]; measured here: combination with BGB IC20, at 0.005 µM",-8.73% and -9.94%
same,inhibition,"[6]; measured here: combination with BGB IC40, at 0.005 µM",-5.2% and -25.6%
same,inhibition,[6]; [24],-1.49% and -18.2%
same,inhibition,"[6]; measured here: combination with cisplatin, at 0.5 µM, stronger effect = higher value",79.4% and -1.04%
same,inhibition,"[6]; measured here: combination with cisplatin, at 5 µM, stronger effect = higher value",41.8% and 26.1%
same,inhibition,"[7]; BGB combo, at 5 µM",88.5% and 63.3%
same,inhibition,[7]; at 0.5 µM,50.8% (inactive) and 41.9% (inactive)
same,inhibition,"[7]; cisplatin combo, at 5 µM",68.8% and 65.8%
same,inhibition,[7]; [25],51.3% and 43.7%
same,inhibition,[7]; [26],45.8% and 24%
same,inhibition,"[7]; single agent, at 5 µM",88.6% and 78.5%
same,inhibition,"[8]; BGB IC20 combo, at 0.005 µM",-6.17% and -3.09%
same,inhibition,"[8]; BGB IC40 combo, at 0.005 µM",3.68% and -48.5%
same,inhibition,"[8]; BGB IC40 combo, at 0.05 µM",39.5% and 18.4%
same,inhibition,[8]; at 0.5 µM,-24.7% (inactive) and -27.8% (inactive)
same,inhibition,"[8]; cisplatin combo, at 0.05 µM",39.5% and 15.2%
same,inhibition,"[8]; cisplatin combo, at 0.5 µM",-38.9% and -24.5%
same,inhibition,"[8]; cisplatin combo, at 5 µM",-5% and -33%
same,inhibition,"[8]; measured here: 5 uM single agent, at 5 µM",3.59% and -0.607%
same,inhibition,[9]; at 0.5 µM,1.68% (inactive) and -19.1% (inactive)
same,inhibition,[9]; [24],17.9% and -5.14%
same,inhibition,[9]; [27],10% and -20.9%
same,inhibition,"[9]; measured here: combination with cisplatin, at 5 µM",63.4% and 27.6%
same,inhibition,[10]; at 0.5 µM,17.3% (inactive) and 24.9% (inactive)
same,inhibition,"[10]; measured here: with BGB IC20, at 0.5 µM",3.95% and 14.9%
same,inhibition,"[10]; measured here: with BGB IC20, at 5 µM",82.3% and 79.8%
same,inhibition,"[10]; measured here: with cisplatin IC20, at 0.5 µM",25% and 29.1%
same,inhibition,"[10]; measured here: with cisplatin IC20, at 5 µM",87.8% and 84.6%
same,inhibition,"[10]; single agent, at 5 µM",91% and 89.1%
same,inhibition,[11]; at 0.5 µM,43.4% (inactive) and 40.4% (inactive)
same,inhibition,"[11]; measured here: BGB combination, at 0.5 µM",27.5% and 21.1%
same,inhibition,"[11]; measured here: BGB combination, at 5 µM",55% and 42.6%
same,inhibition,"[11]; measured here: cisplatin combination, at 0.5 µM",41.4% and 47.1%
same,inhibition,"[11]; measured here: cisplatin combination, at 5 µM",67.1% and 66.9%
same,inhibition,[12]; at 0.5 µM,-11.3% (inactive) and -37.4% (inactive)
same,inhibition,"[12]; cisplatin combination, at 0.5 µM",-2.36% and -21.2%
same,inhibition,"[12]; cisplatin combination, at 5 µM",23.7% and 15.2%
same,inhibition,"[12]; measured here: BGB IC40 combination 0.05 uM, at 0.05 µM",53.7% and -12.4%
same,inhibition,"[12]; single agent, at 5 µM",7.96% and 23.3%
same,inhibition,[13]; at 0.5 µM,-1.22% (inactive) and -23% (inactive)
same,inhibition,"[13]; cisplatin combo, at 5 µM",58.3% and 44.1%
same,inhibition,"[13]; measured here: BGB IC40 combination, at 0.05 µM",-16.8% and -37.3%
same,inhibition,[13]; [27],28.6% and 11.4%
same,inhibition,"[13]; single agent, at 5 µM",29.4% and 2.77%
same,inhibition,[14]; at 0.5 µM,24% (inactive) and 17.8% (inactive)
same,inhibition,[14]; [25],24.3% and 13.1%
same,inhibition,[14]; [26],23.8% and 20.2%
same,inhibition,"[14]; single agent, at 0.05 µM",42.2% and 26.1%
same,inhibition,"[14]; single agent, at 5 µM",82.1% and 75.5%
O=C(O)C1=CCCNC1,inhibition,[1],-3.98% (inactive)
same,fold change,[2]; [20],0.989 (inactive) and 0.96 (inactive)
same,fold change,[2]; [21],0.827 and 0.802
same,cell count,[2]; [22],8890 and 8940
same,cell count,[2]; [23],8980 and 9310
same,luciferase signal,[4],48 AU (inactive)
same,z-score,[5],0.54 (inactive) and -0.25 (inactive)
CC(C)(O)CC[C@@H](O)[C@](C)(O)[C@H]1CC[C@@]2(O)C3=CC(=O)[C@@H]4C[C@@H](O)[C@@H](O)C[C@]4(C)[C@H]3CC[C@]12C,inhibition,[1],8% (inactive)
same,outcome,[15],inactive
same,outcome,[16],inactive
same,luciferase signal,[4],60 AU (inactive)
CC(C)C[C@H]1C(=O)N2CCC[C@H]2[C@]2(O)O[C@](NC(=O)[C@@H]3C=C4c5cccc6[nH]c(Br)c(c56)C[C@H]4N(C)C3)(C(C)C)C(=O)N12,survival,[17],29.8 (inactive)
same,parasite load remaining,[18],105% (inactive)
same,viability,[18],88.9%
same,inhibition,[1],-9.44% (inactive)
same,fold change,[2]; [20],1.36 (inactive) and 1.09 (inactive)
same,fold change,[2]; [21],1.68 and 0.668
same,cell count,[2]; [22],5460 and 4760
same,cell count,[2]; [23],4010 and 4360
same,z-score,"[19]; MELAS cybrid survival, CellTiter-Glo 48 h, stronger effect = higher value",-0.164 (inactive)
same,z-score,"[19]; Rieske KO mouse fibroblast survival, CellTiter-Glo 72 h",-0.261
same,remaining NAD,[3],10 nM (inactive)
same,luciferase signal,[4],200 AU (inactive)
same,z-score,[5],-1.32 (inactive) and -1.22 (inactive)

# Source: PubChem BioAssay
